# Among all 360,000 compounds or so, about 3,000 (0.83%) were called active. Rule as the data show it: active = inhibition above about 50%; inactive = the rest. Many of the other results were omitted from the sample, so actives are more common in it than they were.
# Target: DNA (cytosine-5)-methyltransferase 1 (Homo sapiens) (UniProt P26358)
# Experiment: human DNMT1 methyltransferase inhibitors, primary screen, biochemical, molecular beacon, fluorescence, HinP1I cleavage, uHTS (AID 588458)
# Conditions: at 10 µM, hits give high values
# Chain of DNA (cytosine-5)-methyltransferase 1 (Homo sapiens) (P26358 504-1616 limits assumed): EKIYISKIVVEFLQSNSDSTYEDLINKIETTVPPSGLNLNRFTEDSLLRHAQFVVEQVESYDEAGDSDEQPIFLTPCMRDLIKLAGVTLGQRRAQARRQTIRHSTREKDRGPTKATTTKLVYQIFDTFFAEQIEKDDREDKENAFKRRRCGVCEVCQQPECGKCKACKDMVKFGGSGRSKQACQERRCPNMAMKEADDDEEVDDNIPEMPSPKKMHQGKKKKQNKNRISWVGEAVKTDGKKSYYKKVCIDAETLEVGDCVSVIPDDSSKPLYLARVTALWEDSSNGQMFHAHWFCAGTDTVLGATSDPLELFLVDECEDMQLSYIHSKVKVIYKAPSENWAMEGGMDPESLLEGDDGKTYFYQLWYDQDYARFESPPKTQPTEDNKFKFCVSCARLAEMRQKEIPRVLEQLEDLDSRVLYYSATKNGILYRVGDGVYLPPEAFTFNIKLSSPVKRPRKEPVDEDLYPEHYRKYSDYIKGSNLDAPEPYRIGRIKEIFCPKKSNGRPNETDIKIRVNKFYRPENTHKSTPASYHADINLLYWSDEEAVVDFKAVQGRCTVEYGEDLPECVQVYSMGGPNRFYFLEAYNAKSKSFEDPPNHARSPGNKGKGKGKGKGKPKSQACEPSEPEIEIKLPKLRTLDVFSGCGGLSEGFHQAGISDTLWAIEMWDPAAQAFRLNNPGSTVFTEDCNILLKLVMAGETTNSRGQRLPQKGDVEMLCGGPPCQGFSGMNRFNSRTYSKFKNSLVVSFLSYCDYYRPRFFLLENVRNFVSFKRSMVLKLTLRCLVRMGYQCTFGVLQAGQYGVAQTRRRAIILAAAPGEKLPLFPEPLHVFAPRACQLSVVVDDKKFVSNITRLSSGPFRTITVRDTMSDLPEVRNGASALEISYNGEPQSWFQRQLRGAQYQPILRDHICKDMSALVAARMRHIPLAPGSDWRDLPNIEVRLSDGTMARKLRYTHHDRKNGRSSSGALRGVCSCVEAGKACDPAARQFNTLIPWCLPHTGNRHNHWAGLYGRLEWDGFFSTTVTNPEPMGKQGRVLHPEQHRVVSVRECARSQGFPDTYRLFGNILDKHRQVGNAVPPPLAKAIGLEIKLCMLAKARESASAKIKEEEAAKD
row,SMILES,inhibition (reported as % activation of signal)
1,Cc1cc(C)cc(OCC(=O)Nc2ccc(N3CCOCC3)cc2N2CCOCC2)c1,-5.22% (inactive)
2,O=C(Nc1nc(-c2ccco2)c(-c2ccco2)s1)c1ccco1,80.6% (active)
3,O=C(N/N=C/c1cccc(OC(=O)c2ccc([N+](=O)[O-])cc2)c1)c1cccnc1,2.43% (inactive)
4,COc1ccc(S(=O)(=O)N2CCN(C(C)C(=O)Nc3ccc(C(C)C)cc3)CC2)cc1 (stereo not drawn),2.17% (inactive)
5,O=C(c1cc(-c2ccco2)nc2ccccc12)N(Cc1nnc(-c2ccc(Cl)cc2)o1)C1CC1,13.4% (inactive)
6,COCC(=O)N(C)[C@H]1C[C@H]2c3cc(Oc4ccccc4C)ccc3CCN2C(=O)[C@H]1[C@H](C)O,-0.44% (inactive)
7,CCOC(=O)C1CCCN(C(=O)c2ccc(N(C)C)cc2)CC1 (stereo not drawn),-7.05% (inactive)
8,CCOc1ccc(NC(=O)CSc2ncnc3c2sc2ccccc23)cc1,11.2% (inactive)
9,COc1cccc(C(=O)Nc2ccc(N3CCCC3)cc2)c1,91.3% (active)
10,COc1cc(NS(=O)(=O)c2ccc(N/C=C(\C=O)c3nc4cc(Cl)ccc4o3)cc2)nc(OC)n1,-2.63% (inactive)
11,CC(=O)c1ccc(Nc2nc(C(N)c3ccccc3Cl)cs2)cc1 (stereo not drawn),-17.7% (inactive)
12,O=S(=O)(Nc1n[nH]c(C(F)(F)F)n1)c1ccccc1,-0.37% (inactive)
13,CCCCN1C(=O)/C(=C/C=C2/C=Cc3ccccc3N2CC)SC1=S,3.13% (inactive)
14,CC(C)(C(=O)N1CCC1(C)C(=O)NS(=O)(=O)c1ccc(Br)cc1)c1ccccc1 (stereo not drawn),1.25% (inactive)
15,CCCCc1ccc(S(=O)(=O)NC(=O)C2(C)CCN2C(=O)c2ccccc2)cc1 (stereo not drawn),-0.05% (inactive)
16,O=C(c1ccc(CS(=O)Cc2ccccc2Cl)o1)N1CCN(c2ccccc2)CC1 (stereo not drawn),5.54% (inactive)
17,CCC/C=C(\CCC)C(NC(=O)Cc1ccccc1)c1ccc(C(=O)OC)cc1 (stereo not drawn),64.2% (active)
18,Cc1ccc(/C=C/C(=O)Nc2ccc([N+](=O)[O-])c(NC(=O)/C=C/c3ccc(C)o3)c2)o1,86.1% (active)
19,CC1(Oc2ccc(Cl)cc2)CCN(Cc2csc3ccccc23)C1 (stereo not drawn),1.6% (inactive)
20,O=C(NCCS(=O)(=O)c1ccc(Br)cc1)c1ccccc1Cl,2.79% (inactive)

row,SMILES,inhibition (reported as % activation of signal)
1,CCOc1ccccc1C1NC(=O)NC(C)=C1C(=O)OCc1ccco1 (stereo not drawn),-2.52% (inactive)
2,CC(C)Oc1ccc(CC(=O)NNC(=S)Nc2ccc(Br)cc2)cc1,-8.54% (inactive)
3,O=C(NCC(O)c1nc2ccccc2[nH]1)c1ccc(Br)cc1 (stereo not drawn),-1.63% (inactive)
4,CCCn1nc(C(=O)OCc2nc(N)nc(Nc3ccccc3C)n2)c2ccccc2c1=O,-3.44% (inactive)
5,O=C(COC(=O)c1ccc(S(=O)(=O)N2CCc3ccccc3C2)cc1)NC(=O)NCc1ccco1,4.21% (inactive)
6,O=C(COC(=O)/C=C/c1cn(-c2ccccc2)nc1-c1cccnc1)Nc1ccc(Cl)cc1Cl,56% (active)
7,COc1ccc(NC(=O)COC(=O)c2ccncc2)c(OC)c1,7.14% (inactive)
8,O=C(c1ccc(CS(=O)(=O)c2ccccc2)o1)N1CCN(c2ccccc2)CC1,84.6% (active)
9,C=CCn1c(=S)[nH]c2scc(-c3ccco3)c2c1=O,94.1% (active)
10,COc1cc(NC(=S)NNC(=O)CC(C)C)c(OC)cc1Cl,-0.35% (inactive)
11,CCN(CC)S(=O)(=O)c1ccc(N2CC(C(=O)NCc3cccnc3)CC2=O)cc1 (stereo not drawn),2.78% (inactive)
12,COc1cccc(C(=O)Nc2ccc3nc4n(c(=O)c3c2)CCCCC4)c1,3.72% (inactive)
13,CC(C)(C)n1nc(Cc2cccc3ccccc23)c(C#N)c1N,3.39% (inactive)
14,CCC1(C)Cc2c(sc3[nH]c(=S)n(Cc4ccccc4)c(=O)c23)CO1 (stereo not drawn),-3.04% (inactive)
15,Cc1nnc(N(Cc2ccco2)C(=O)c2ccno2)s1,-1.27% (inactive)
16,CC(c1nnc(SCC(=O)Nc2sccc2C#N)n1-c1ccc(Cl)cc1)N(C)C (stereo not drawn),-2.07% (inactive)
17,O=c1[nH][nH]c(C(F)(F)F)c1C=NCc1ccccc1Cl,-3.13% (inactive)
18,COc1cc(C(=O)Nc2cc(C(F)(F)F)ccc2-n2cncn2)cc(OC)c1OC,-2.48% (inactive)
19,N#Cc1c(C(F)(F)F)cc(-c2cccs2)nc1N1CCCCC1,-1.64% (inactive)
20,CCOC(=O)/C(C#N)=C/c1ccc(OCC(=O)Nc2ccccc2)c(OC)c1,59.5% (active)

row,SMILES,inhibition (reported as % activation of signal)
1,COc1ccc(C2=NOC(C(=O)NCc3ccco3)C2)cc1OC (stereo not drawn),1.36% (inactive)
2,O=c1[nH]c(/C=C\c2cccc(C(F)(F)F)c2)nc(O)c1[N+](=O)[O-],4.66% (inactive)
3,CO/N=C/c1ccc(N2CCN(C(=O)c3cccc(Cl)c3)CC2)c([N+](=O)[O-])c1,-5.17% (inactive)
4,O=C(CN1C(=O)c2cccc3cccc1c23)Nc1ccccc1,6.37% (inactive)
5,CC(C)C(=O)Nc1oc(-c2ccccc2)cc1C#N,1.41% (inactive)
6,COc1cccc(/C=C2\SC(=N)N(c3ccc(F)cc3)C2=O)c1,29.4% (inactive)
7,CSC1=NC2(C)CCCCC2C12C=CC(=O)C=C2 (stereo not drawn),-0.69% (inactive)
8,O=C(COC(=O)c1ccccc1)Nc1ccccc1Sc1ccccc1,0.84% (inactive)
9,C[C@H]([C@@H](O)[C@@H](O)[C@@H](C)C(C)(C)C)[C@H]1CC[C@H]2C3CC[C@H]4C[C@H](OS(=O)(=O)O)[C@@H](OS(=O)(=O)O)C[C@]4(C)[C@H]3CC[C@]12C (stereo partly drawn),46.8% (inactive)
10,CC(Oc1ccc(Cl)cc1Cl)C(=O)/C=C/N(C)C (stereo not drawn),1.08% (inactive)
11,Cc1nn(C)cc1N1C(=O)c2cccc3c(N)ccc(c23)C1=O,65% (active)
12,c1ccc(Cc2c(-c3ccco3)nc3c4ccccc4ccn23)cc1,-16.2% (inactive)
13,CS(=O)(=O)c1ccc2c(c1)SC1=NC(=O)/C(=C/c3ccco3)C(=N)N12,74.4% (active)
14,COc1ccc(OCC(=O)NNC(=O)c2ccc(-c3ccccc3)cc2)cc1,59.6% (active)
15,CSc1nc(-c2ccco2)nn1C(=O)c1ccccc1Cl,4.2% (inactive)
16,COc1cccc(N2CCN(C(=O)C3CCCN(S(=O)(=O)c4cnc[nH]4)C3)CC2)c1 (stereo not drawn),-15.4% (inactive)
17,O=C1CSC(=S)N1/N=C/c1ccc(O)c([N+](=O)[O-])c1,76.8% (active)
18,COc1ccc(CC(=O)NCc2nnc(SCC(=O)Nc3ncc(C)s3)n2C)cc1,-1.25% (inactive)
